This is a sample that favours compounds with a hit; in the whole collection about 22% have one here.
LmPK inhibitor = qHTS Assay for Inhibitors of Leishmania Mexicana Pyruvate Kinase (LmPK) | Q27686 | actives 0.37% (n = 290,000) | purified LmPK, Kinase-Glo ATP luminescence, 1 h | Potency, µM (doses to about 57.5 µM), hits mostly inhibitors | AID 1721, 2009
Target sequence (Q27686 whole entry, looked up): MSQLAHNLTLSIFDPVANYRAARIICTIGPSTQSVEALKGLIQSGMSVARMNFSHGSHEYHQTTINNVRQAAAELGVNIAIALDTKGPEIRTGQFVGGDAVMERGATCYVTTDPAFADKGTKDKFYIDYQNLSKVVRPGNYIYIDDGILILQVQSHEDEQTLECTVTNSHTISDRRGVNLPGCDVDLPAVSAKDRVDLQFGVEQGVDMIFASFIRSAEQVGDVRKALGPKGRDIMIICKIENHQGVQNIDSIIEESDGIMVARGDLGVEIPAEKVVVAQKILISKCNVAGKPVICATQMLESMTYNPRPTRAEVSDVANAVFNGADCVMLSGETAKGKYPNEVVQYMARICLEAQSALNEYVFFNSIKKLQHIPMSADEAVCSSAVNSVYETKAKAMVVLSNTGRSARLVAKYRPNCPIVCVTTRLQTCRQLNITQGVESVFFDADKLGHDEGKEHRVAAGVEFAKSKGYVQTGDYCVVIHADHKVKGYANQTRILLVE
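qHTS format; LmPK 0.1 nM; substrates PEP 0.5 mM and ADP 0.1 mM. One-hour room-temperature incubation, then coupled luciferase luminescence; 0.5 nM enzyme wells mark activation.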
Cycloheximide cs = Cycloheximide Counterscreen for Small Molecule Inhibitors of Shiga Toxin; cell reporter, cycloheximide protein synthesis inhibition counterscreen; max response, %; actives 12% (n = 300,000); in the data active = max response mostly above about 13%, no sharp cut-off; inactive = mostly below about 14%; note: read at 38.3 µM for the half of the compounds with a filed dose
Pf growth 96h = Primary qHTS for delayed death inhibitors of the malarial parasite plastid, 96 hour incubation; AID 504834, 2011; P. falciparum luciferase reporter growth, 96 h; Potency, µM (titrated, usually from 28.7 µM), usual class: inhibitors; actives 6.9% (n = 320,000)
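Two parasite generations (96 h, 37 C, 5% CO2) of compound exposure in infected erythrocytes (0.05% parasitemia, 2% hematocrit). Luciferase-reporter P. falciparum; decreased luminescence indicates inhibited growth, aimed at apicoplast-acting delayed death.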
Shiga inhibitor = A qHTS for Small Molecule Inhibitors of Shiga Toxin; Vero cells, Shiga toxin protein synthesis inhibition reporter; inhibition, % at 38.7 µM; actives 9.2% (n = 290,000); in the data active = inhibition mostly above about 28%, no sharp cut-off; inactive = mostly below about 43%
Pf growth 48h = Primary qHTS for delayed death inhibitors of the malarial parasite plastid, 48 hour incubation; P. falciparum luciferase growth in erythrocytes, 48 h; Potency, µM (doses to about 28.7 µM), actives largely listed as inhibitors; actives 5.9% (n = 310,000)
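Compounds are pin-transferred into medium, infected erythrocytes (2% hematocrit, 0.1% parasitemia final) are added, and plates sit one parasite generation at 37 C in 5% CO2. Detection reagent is then added and luminescence measured.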
Numbers stand for hits; - = inactive; ? = inconclusive; . = not tested or not shown; [ ] = remark or other dose. Unless noted, calls come from the whole dose curve; as a rule, active = well fitted inhibition curve with a large enough effect; inconclusive = small, poorly fitted or top-dose-only effect, or another doubt; inactive = no such curve, though single readings can be large or run the other way.

SMILES | LmPK inhibitor | Cycloheximide cs | Pf growth 96h | Shiga inhibitor | Pf growth 48h
Cc1cccc(N(C)S(=O)(=O)c2c[nH]c3ccc([N+](=O)[O-])cc23)c1 | - | - | ? | - | -
O=C(c1ccc(S(=O)(=O)Cc2ccccc2Cl)c([N+](=O)[O-])c1)N1CCN(c2ccccn2)CC1 | - | - | 13.1µM | - | ?
CCOC(=O)Cc1nnc(NC(=O)C23CC4CC(CC(C4)C2)C3)s1 | - | - | ? | - | 13.1µM
COc1cc2oc(-c3ccc(O)cc3)cc(=O)c2c(O)c1OC | - | 10.1 | 10.4µM | - | -
CCOc1ccc2nc(NC(=O)Cn3[nH]c(=O)c4ccccc4c3=O)sc2c1 | - | 40.6 | - | 53.5 | ?
CN(CC(=O)NCCCc1ccccc1)S(=O)(=O)c1ccc(Br)cc1 | - | - | ? | - | -
CCOC(=O)C1(Cc2cccc(Cl)c2)CCCN(C(=O)CN2C(=O)CSC2=O)C1 (stereo not drawn) | - | 35.7 | - | 46.4 | -
CCOC(=O)C1(CC2CCCCO2)CCN(S(=O)(=O)c2ccccc2)CC1 (stereo not drawn) | - | - | ? | - | ?
COc1ccc(NC(=O)C2CC(c3c(F)cccc3Cl)=NO2)cc1OC (stereo not drawn) | - | 21.0 | - | . | -
COc1ccc(-n2nnnc2/C=C\Nc2ccccc2C(=O)c2ccccc2)cc1 | - | - | 8.3µM | - | ?
O=c1c2ccccc2ncn1Cc1ccc2c(c1)OCO2 | - | - | ? | - | -
O=C(CCNS(=O)(=O)c1ccc(Br)cc1)NCCc1ccc(Cl)cc1 | - | - | - | - | -
CCCc1nc(SCC(=O)Nc2cc(C)on2)c2ccccc2n1 | - | - | 2.08µM | - | -
CC(=O)NC12CC3CC(C1)CC(C(=O)OCC(=O)Nc1ncc(Cl)cc1Cl)(C3)C2 | - | - | 12µM | - | ?
CC1=CC2=NC(=O)/C(=C\c3cc(C)n(-c4ccc(F)cc4)c3C)C(=N)N2O1 | - | - | ? | - | 4.65µM
CCc1cccc(Nc2cnn(C34C[C@@H]5C[C@@H](CC(CC(=O)O)(C5)C3)C4)c(=O)c2Cl)c1 | - | - | - | - | ?
Cc1cc(-c2nnc(CCC(=O)NCc3ccc(OC(F)(F)F)cc3)o2)no1 | - | 16 | - | - | -
CC(C)NC(=O)c1ccc(CN2CCc3ccccc3C2)cc1 | - | - | ? | - | -
Cc1ccccc1-c1ccc(C(=O)NCc2ccccc2)o1 | - | 13.6 | - | - | -
CC(C)Cn1c(N)c(C(=O)NCC2CCCO2)c2nc3ccccc3nc21 (stereo not drawn) | - | - | ? | - | ?
COc1ccc(NC(=O)COC(=O)CN2C(=O)c3ccccc3C2=O)cc1 | . | . | - | . | -
CSc1sc(-c2ccnc(SCC(=O)C(C)(C)C)n2)c2c1C(=O)CC(C)(C)C2 | - | - | 4.7µM | - | ?
COCCCNC(=S)N1CCC(NC(=O)c2ccco2)CC1 | - | - | - | - | -
Cc1ccc(/C=N/NC(=O)c2ccc(-n3cccc3)cc2)o1 | - | - | ? | - | -
Cc1ccccc1/C=N/N1CCN(c2ccccc2)CC1 | - | 49.6 | - | 102.7 | -
SMILES | LmPK inhibitor | Cycloheximide cs | Pf growth 96h | Shiga inhibitor | Pf growth 48h
O=C(COc1ccc(Cl)cc1)NCc1nnc(SCC(=O)Nc2ccccc2F)o1 | - | - | - | - | -
CCOC(=O)C1=C(c2ccccc2)NC(SCC(=O)Nc2ccccc2C)=C(C#N)C1c1ccco1 (stereo not drawn) | - | - | - | - | 8.3µM
FC(F)(F)c1ccc(C2[C@H]3CN(Cc4ccc(-c5ccccc5)cc4)[C@H](c4ccccc4)C34CC2(c2ccccc2)C4)cc1 (stereo partly drawn) | - | - | - | - | ?
COC(=O)CCc1nc2c(C#N)c(-c3ccc(Cl)cc3)ccn2n1 | - | - | - | - | ?
COc1ccc(NC(=S)N2CCc3ccccc3C2)cc1 | - | - | - | - | -
O=C1Nc2ccccc2N=C(c2ccccc2)C1Br (stereo not drawn) | - | - | - | 46 | -
CC(OC(=O)c1cccc(S(=O)(=O)N2CCCCC2)c1)C(=O)NC1CCCCC1C (stereo not drawn) | - | - | - | - | -
Cc1cccc(N=Nc2cn[nH]c2-c2ccco2)c1 | - | 54 | - | 100 | -
O=C(c1cnc2c(c1)COc1ccc(Cl)cc1-2)c1ccccc1O | - | - | - | - | ?
CCOC(=O)c1c(N)sc(C(=O)N2CCCCC2)c1C | - | - | ? | - | -
Cc1cccc(C(=O)NC(=O)Nc2c(C)cc(C)nc2C)c1 | - | 21 | ? | 58 | -
Cn1c(=O)[nH]c(=O)c2c1nc(SCC(O)CCl)n2Cc1ccccc1 (stereo not drawn) | - | - | ? | - | -
CCOc1ccc(N2C(=O)CNC2=S)cc1 | - | - | ? | - | -
CN1C(=O)C(C)(C)c2cc(S(=O)(=O)N3CCN(c4ccccc4F)CC3)ccc21 | - | - | - | - | -
CCOC(=O)C1=C(Cn2cnc3ccccc32)NC(=O)NC1c1ccc(Cl)cc1 (stereo not drawn) | - | - | 5.86µM | - | .
O=C(N/N=C/C(Cl)=C\c1ccccc1)c1ccco1 | - | 48 | 3.7µM | 113 | 1.9µM
C=COCCNC(=S)N1CCOCCOCCN(C(=S)NCCOC=C)CCOCCOCC1 | - | - | ? | - | ?
O=C1c2ccccc2C(=O)N1CCc1ccccn1 | - | 15.7 | - | - | -
CCOC(=O)C1CN(S(=O)(=O)c2ccc(C)cc2)CCN1S(=O)(=O)c1ccc(C)cc1 (stereo not drawn) | - | - | 14.7µM | - | ?
Cc1ccc2nc(SCC(=O)NCc3cccs3)[nH]c2c1 | - | 11 | - | - | -
N#Cc1cn(-c2cccc(C(F)(F)F)c2)c(=O)[nH]c1=O | - | - | - | - | -
O=C(COc1ccc(-c2nnco2)cc1)Nc1ccc(C(F)(F)F)cc1 | . | . | - | . | ?
CC1C(=O)C(C)C(c2cc(Cl)ccc2O)NC1c1cc(Cl)ccc1O (stereo not drawn) | - | - | - | - | .
Cc1cc(C)cc(NC(=S)NCCc2ccc(S(N)(=O)=O)cc2)c1 | - | - | 1.7µM | - | -
O=C(O)[C@H]1CCCC[C@H]1C(=O)Nc1ccc(S(=O)(=O)N2CCOCC2)cc1 | - | - | ? | - | -
SMILES | LmPK inhibitor | Cycloheximide cs | Pf growth 96h | Shiga inhibitor | Pf growth 48h
O=C(CN1C(=O)C2CCCN2c2ncc(Cl)cc21)NCc1ccc2c(c1)OCO2 (stereo not drawn) | - | - | - | - | 9.3µM
CN(C(=O)c1c[nH]c(=O)cc1C(F)(F)F)c1ccc(Cl)c(Cl)c1 | - | - | - | - | 11.7µM
OC1(c2ccccc2)c2ccccc2-c2ncccc21 (stereo not drawn) | - | - | ? | - | -
Cc1ccc(NC(=O)COC(=O)C2CSC3(C)CCC(=O)N23)c(C)c1 (stereo not drawn) | . | . | - | . | -
CN(C)C(=S)Oc1ccccc1-c1ccccc1OC(=S)N(C)C | - | - | ? | - | -
O=[N+]([O-])c1cccc2ccc(/C=C/c3ccc(C(F)(F)F)cc3)nc12 | - | 21 | - | - | ?
COc1ccc(CCNC(=O)c2sc(=S)n(C)c2N)cc1 | - | - | 1.85µM | - | -
Cc1ccccc1NC(=S)NC(NC(=O)c1ccccc1C)C(Cl)(Cl)Cl (stereo not drawn) | - | - | 2.6µM | - | ?
COc1ccc(CCNC(=O)Cn2c(=O)n(-c3ccc(F)cc3)c(=O)c3sccc32)cc1OC | - | - | - | - | -
CCOc1ccc(C(=O)NCC(=O)NC(C)CCc2ccccc2)cc1OCC (stereo not drawn) | - | - | ? | - | ?
COc1ccc(OCC(=O)Nc2ccc(C)c(S(=O)(=O)N(C)C)c2)cc1 | - | - | - | - | -

Screening results as filed in PubChem.
